Source: PubChem (National Center for Advancing Translational Sciences (NCATS))
PINK1 expr mod: A Quantitative High throughput Screen to Identify Chemical Modulators of PINK1 Expression; PINK1 immunofluorescence, high-content cytometry, 24 h; AID 624263, 2012; Potency, µM (series often up to 76.6 µM), for the others: at the highest dose activation (PINK1 increase), actives largely listed as activators; 0.2% of 410,000 active; active = well fitted activation curve with a large enough effect; inconclusive = small, poorly fitted or top-dose-only effect; cell line not stated here; note: potency is the fitted concentration of half-maximal effect; % of control where 0% means no effect; nearly all actives have a fitted effect of over 65% in size
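Stable cell line treated 24 h with compounds at 5 concentrations (CCCP controls), then fixed and immunostained for PINK1 plus nuclear and cell stains; PINK1 immunofluorescence quantified by laser-scanning microplate cytometry.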
CCT modulator: High-Throughput Screening for Modulators of Cytosolic Chaperonin Activity | purified chaperonin ATPase assay, HTRF ADP detection, 30 min | activity change, % (no concentration beside the values), hits read low | 0.3% of 360,000 active; in the data active = activity change below about -30%; note: % is set by controls: 0 for no effect and ±100 for the full control effect
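Nucleotide hydrolysis assay: TRiC at 20–40 nM final (set by batch activity) with 10 uM ATP, 30 min at 37 °C, in presence of 76 uM compound. Detection by competitive ADP HTRF, 30 min ambient.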
Mm-Cpn inhibitor: Inhibitors of TCP-1 ring complex (TRiC) of Methanococcus maripaludis (MmCpn): qHTS; Potency, µM (highest dose often 76.9 µM), inactives show at the highest dose activity, negative = inhibition, hits mostly inhibitors; purified Mm-Cpn ATPase, ADP Transcreener TR-FRET; Chaperonin Mm-Cpn (Methanococcus maripaludis); 0.031% of 330,000 active; note: potency is the fitted concentration of half-maximal effect; % is set by controls: 0 for no effect and ±100 for the full control effect; nearly all actives have a fitted effect of over 80% in size
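Quantitative HTS used 25 nM Mm-CPN and 10 uM ATP in magnesium/KCl Tris buffer, pH 7.4, with 1 mM DTT. Hydrolysis ran 30 min at 37°C; ADP was read by HTRF.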
ALOX12 inh: Primary qHTS assay for inhibitors of human arachidonate 12S-lipoxygenase (ALOX12): Round 2; AID 1671190, 2021; purified 12hLO, xylenol orange hydroperoxide absorbance; Polyunsaturated fatty acid lipoxygenase ALOX12 (Homo sapiens), P18054; 1.1% of 580,000 active; Potency, µM (doses to about 108 µM), for the others: at the highest dose activity change, negative = inhibition, usual class: inhibitors; note: potency is the fitted concentration of half-maximal effect; % is set by controls: 0 for no effect and ±100 for the full control effect
Target sequence (P18054 whole entry, looked up): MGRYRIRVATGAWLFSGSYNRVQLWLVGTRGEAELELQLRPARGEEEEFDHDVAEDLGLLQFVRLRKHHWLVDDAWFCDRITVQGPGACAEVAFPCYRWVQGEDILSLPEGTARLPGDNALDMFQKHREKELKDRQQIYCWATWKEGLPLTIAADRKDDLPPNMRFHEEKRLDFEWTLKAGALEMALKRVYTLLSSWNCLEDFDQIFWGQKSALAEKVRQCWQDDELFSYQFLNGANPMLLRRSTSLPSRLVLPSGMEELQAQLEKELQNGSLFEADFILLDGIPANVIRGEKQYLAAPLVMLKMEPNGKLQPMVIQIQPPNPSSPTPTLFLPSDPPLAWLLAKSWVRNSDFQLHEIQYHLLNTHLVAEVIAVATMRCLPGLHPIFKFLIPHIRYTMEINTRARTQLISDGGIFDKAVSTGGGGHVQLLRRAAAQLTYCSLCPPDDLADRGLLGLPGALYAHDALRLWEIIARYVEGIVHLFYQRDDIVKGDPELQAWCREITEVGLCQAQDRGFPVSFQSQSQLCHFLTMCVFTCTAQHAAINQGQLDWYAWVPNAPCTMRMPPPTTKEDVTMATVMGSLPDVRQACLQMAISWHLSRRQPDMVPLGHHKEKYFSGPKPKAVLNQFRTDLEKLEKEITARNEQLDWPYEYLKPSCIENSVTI
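Purified human 12hLO (150 nM final) in 25 mM Hepes, 0.01% Triton X-100, pH 7.0 was preincubated 15 min at room temperature with compound. Then 40 uM arachidonic acid was added, 30 min. Hydroperoxide was read by Fe-XO absorbance ratio 573/405 nm.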
p53 reactivation: qHTS assay for re-activators of p53 using a Luc reporter; H1299 p53-A138V BP100-luciferase reporter, luminescence, 24 h; Potency, µM (top dose mostly 92.2 µM), for the others: at the top dose activity change, positive = activation, most hits filed as activators; 0.063% of 320,000 active; AID 504706, 2011; note: potency is the fitted concentration of half-maximal effect; % of control where 0% means no effect; nearly all actives have a fitted effect of over 45% in size
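H1299 (p53-null), stable ts p53-A138V + BP100-Luc; 1000 cells/well, Opti-MEM/10% FBS; cpd 4 pt, 1:5; 24 h, 37 deg C, 5% CO2; detection reagent 10 min RT; luminescence.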
ASM inhibitor: Inhibitors of Secretory Acid Sphingomyelinase (S-ASM): qHTS; placental ASM, HMU-PC fluorogenic substrate, 60 min; 0.006% of 340,000 active; Sphingomyelin phosphodiesterase (Homo sapiens), P17405; Potency, µM (doses to about 57.5 µM), for inactives: at the top dose activity change, negative = inhibition, hits mostly inhibitors; note: potency is the fitted concentration of half-maximal effect
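HMU-PC0 cleavage (9 uM final) by human placental ASM, 60 min at 37 °C following 10 min compound exposure at RT; stopped at pH 10, fluorescence Ex 386/Em 447 nm.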
The depositor's hits bear a star; [ ] = dose if it differs, or a comment. Shown are actives, neighbours in structure and some others; about 1.4% of the full set was active somewhere. Unless noted, calls come from the whole dose curve; as a rule, active = well fitted curve in the direction sought with a large enough effect; inconclusive = small, poorly fitted or top-dose-only effect, or another doubt; inactive = no such curve, though single readings can be large; an effect the other way counts as inactive or inconclusive.

How did Cc1cc(C(=O)CN(C)CC(=O)Nc2ccccc2Cl)c(C)n1CCc1cccs1 do in these assays?
ALOX12 inh: -20%

Results for CC(C)(C)c1ccc(CSc2nc(N)cc(=O)[nH]2)cc1 ?
PINK1 expr mod: 2%; CCT modulator: -55*; Mm-Cpn inhibitor: -1%; p53 reactivation: 2%; ASM inhibitor: 3%

How did Cc1ccc(C)c(-n2sc3ccc(F)cc3c2=O)c1 do in these assays?
PINK1 expr mod: 0%; CCT modulator: -2; Mm-Cpn inhibitor: -1%; ALOX12 inh: 1.6µM*; p53 reactivation: 3%; ASM inhibitor: 2%

Results for C#CCOc1ccc(/C=C2/C(=O)ON=C2C)cc1Cl ?
PINK1 expr mod: 11%; CCT modulator: 2; Mm-Cpn inhibitor: 1%; ALOX12 inh: 8.9µM*; p53 reactivation: 2%; ASM inhibitor: -2%

Results for CCCCCCCOc1ccc(/C=C/c2ccc(CCCCCCC)cn2)cc1 ?
ALOX12 inh: 43%

How did Cc1nc([C@H]2CCN(Cc3cn(C)c4ccccc34)C[C@H]2NC(=O)C2CC2)n[nH]1 do in these assays?
ALOX12 inh: 67%

Results for Cn1cc(CN2C[C@@H](F)[C@@H](OCc3nc4ccc(C#N)cc4[nH]3)C2)c2ccccc21 ?
ALOX12 inh: 22%[176 µM]

What do the screens show for `Cc1ccc(C)c(C(C)NC(=S)NC2CCCCC2)c1` (centres undefined)?
PINK1 expr mod: inconclusive; CCT modulator: -3; Mm-Cpn inhibitor: 0%; ALOX12 inh: 45µM*; p53 reactivation: -4%; ASM inhibitor: 3%

Results for CN(C)C(=O)C1CCC(C)(C(=O)O)C1(C)CI (centres undefined) ?
ALOX12 inh: 40µM*

Results for CCn1nnc(NC(=O)COc2ccc(Cl)cc2Cl)n1 ?
ALOX12 inh: -4%

Results for O=C(O)COc1ccc2nsnc2c1Cl ?
PINK1 expr mod: 2%; CCT modulator: -1; Mm-Cpn inhibitor: 6.3µM*; ALOX12 inh: 0%; p53 reactivation: 2%; ASM inhibitor: 327%

Results for COc1ccc(S(=O)(=O)N(CCC(=O)O)Cc2ccccc2)cc1 ?
PINK1 expr mod: 2%; CCT modulator: -50*; Mm-Cpn inhibitor: 2%; ALOX12 inh: -1%; p53 reactivation: -1%; ASM inhibitor: 0%

How did O=C(NC(=S)NCc1ccccc1Cl)c1cccs1 do in these assays?
PINK1 expr mod: 3%; CCT modulator: 0; Mm-Cpn inhibitor: -2%; ALOX12 inh: 16µM*; p53 reactivation: 7%; ASM inhibitor: -10%

Results for CCSc1nnc(NC(=O)Nc2cccc(C)c2)s1 ?
PINK1 expr mod: 13µM*; CCT modulator: 0; Mm-Cpn inhibitor: -1%; ALOX12 inh: -13%; p53 reactivation: 12%; ASM inhibitor: -4%

How did Brc1ccc(-c2cn3c4ccccc4nc3n2CCCN2CCCC2)cc1 do in these assays?
ALOX12 inh: 10µM*

Results for CC(C)C(NC(=O)N(C)Cc1ccc(C(F)(F)F)cc1)c1ccc2c(c1)OCCCO2 (centres undefined) ?
ALOX12 inh: -2%
